Data as given in PubChem BioAssay AID485270 (The Scripps Research Institute Molecular Screening Center, 2010).
The campaign covered roughly 330,000 compounds. About 5,800 (1.8%) were called active. The sample as a whole holds a higher share of actives than the screen did. Unmarked numbers belong to inactive results. Rule as the data show it: active = inhibition mostly above about 38% (no sharp cut-off); inactive = mostly below about 40%.

Target: Orexin/Hypocretin receptor type 1 (Homo sapiens) (UniProt O43613)
Sequence (O43613 whole entry, looked up): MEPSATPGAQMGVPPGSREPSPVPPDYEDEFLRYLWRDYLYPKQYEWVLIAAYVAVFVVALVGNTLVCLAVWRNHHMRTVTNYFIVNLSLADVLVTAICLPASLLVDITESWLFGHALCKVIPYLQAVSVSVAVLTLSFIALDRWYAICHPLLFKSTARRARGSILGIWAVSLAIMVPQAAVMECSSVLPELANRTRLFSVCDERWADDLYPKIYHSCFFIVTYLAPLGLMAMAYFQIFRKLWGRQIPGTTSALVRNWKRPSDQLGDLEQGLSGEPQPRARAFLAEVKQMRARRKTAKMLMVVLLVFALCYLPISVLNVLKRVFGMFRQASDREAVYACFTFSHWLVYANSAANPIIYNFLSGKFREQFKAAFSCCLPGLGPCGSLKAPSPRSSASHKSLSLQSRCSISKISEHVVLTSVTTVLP
Test: blocks the human orexin 1 receptor (AID 485270);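 also: 0% = agonist challenge alone and 100% = reference antagonist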
Conditions: OX1R-expressing cells, FRET antagonist read-out; at 6.6 µM; stronger effect = higher value

Structure (SMILES) | inhibition
CC1O[C@H](OC2C(COC3OC(CO)C(O)[C@H](O)C3O)OC(OC3CC[C@]4(C)C(CC[C@@]5(C)[C@@H]4C=C[C@]46OC[C@@]7(CCC(C)(C)C[C@H]74)C(O)C[C@@]56C)C3(C)C)C(O)C2O)C(O)C(O)C1O (some centres not stated) | 0.25%
O=C(CCS(=O)(=O)c1cccc2nonc12)NCCc1ccccc1Cl | 40.5%
COc1ccc(OC)c2sc(NC(=O)C3COc4ccccc4O3)nc12 (configuration not stated) | 14.5%
CCC(CO)Oc1cc(NCc2ccccc2)c2ncn(C3CCCC3)c2c1 (configuration not stated) | 12.8%
CC(C)(C)NC(=O)CN(C(=O)c1csnn1)c1ccccc1-c1ccccc1 | 67.4% (active)
Cc1ccc(-c2c[n+](=O)c3c(n2[O-])CCC3)cc1 | 17.4%
O=C1CN(C(=O)COC(=O)/C=C/c2ccc(F)cc2)c2ccccc2N1 | 6.47%
O=C(N/N=C/c1ccc([N+](=O)[O-])cc1)C(=O)N1CCCC1 | 45.8% (active)
C[C@H](CO)N1C[C@H](C)[C@@H](CN(C)Cc2ccc(-c3ccccc3)cc2)Oc2ccc(NC(=O)Cn3cnnn3)cc2C1=O | -2.89%
CN1CCN(/N=C/c2ccc(C#N)cc2)CC1 | 37.9%
O=C(COC(=O)c1ccc(O)cc1O)c1ccc2c(c1)OCCO2 | 9.27%
N#Cc1c(NC(=O)CCCN2C(=O)c3ccccc3C2=O)oc(-c2ccccc2)c1-c1ccccc1 | 48.7% (active)
CN[C@H](C(=O)NC[C@H]1O[C@@H](n2cnc3c(N)ncnc32)[C@H](O)[C@@H]1O)[C@@H](C)OCc1ccccc1 | 5.21%
Cc1ccc2occ(/C=N/NC(=O)c3ccccc3C)c(=O)c2c1 | 11.9%
O=C(Nc1cccc2cccnc12)c1cccc(Cl)c1 | 61.5% (active)
O=C(N/N=C/c1c[nH]c2ccccc12)c1ccccc1O | -0.06%
CN(Cc1ccc(F)cc1)C(=O)CN1C(=O)c2ccccc2S1(=O)=O | 13.1%
COc1ccc2[nH]c3c(c2c1)CCN1C(=O)C(CC(=O)NCc2cccc(C(F)(F)F)c2)C[C@H](C(=O)N2CCOCC2)[C@@]31C (some centres not stated) | 13%
Cn1cccc1C(=O)OCC(=O)c1ccc(Br)s1 | 5.79%
COc1ccc(C(CNC(=O)c2cccc(NS(=O)(=O)c3ccc(C)c(F)c3)c2)N2CCCC2)cc1 (configuration not stated) | 6.44%
CCC(C)c1ccc(NC(=O)COC(=O)C2CCCC2)cc1 (configuration not stated) | 5.25%
CC(=O)Nc1ccc(S(=O)(=O)Nc2ccc(N3CCCCC3)cc2)cc1 | 16.6%

Structure (SMILES) | inhibition
O=C(CCc1ccccc1)Nc1ncc([N+](=O)[O-])s1 | 52.7% (active)
N#C/C(=C1/CCCN1)c1ccccn1 | 5.71%
O=C(Nc1ccccc1F)c1ccc2c(c1)OCO2 | 0.6%
COc1ccc2sc(-c3ccc(N(C)C)cc3)c(C#CCO)c2c1 | 50.3% (active)
CCOc1ccc(NC(=O)CCS(=O)(=O)c2cccc3nsnc23)cc1 | 85.9% (active)
CCN(c1ccccc1)S(=O)(=O)c1ccc(C(=O)Nc2ccccc2OC)cc1 | 14%
Cc1ccc(C(=O)Nc2nnc(C3=COCCO3)o2)cc1C | 9.95%
Cc1ccc(C(=O)NCC(=O)NC2CC2)cc1 | -0.69%
Cc1cc(NC(=O)CSCC(=O)NC(C)c2ccccc2)no1 (configuration not stated) | -1.97%
O=C(Nc1ccc(-n2cccn2)cc1)C1CCN(Cc2ccsc2)CC1 | -0.73%
NS(=O)(=O)c1ccc(CCNC(=O)c2ccc(Cl)cc2[N+](=O)[O-])cc1 | 26.8%
CCCCC(=O)Nc1cc(C)c2c(=O)oc3ccccc3c2n1 | 1.27%
Cc1cccc(-c2noc(-c3ccc(F)cc3)n2)c1 | 1.69%
CC(C)CC[n+]1ccn(C2=C([O-])c3ccccc3C(=O)/C2=N\S(=O)(=O)c2ccccc2)c1 | 79.9% (active)
c1ccc(-c2cc(-c3ccccc3)[nH]n2)cc1 | 10.7%
COC(=O)[C@]1(Cc2ccccc2)N[C@H](CN(C)S(=O)(=O)c2ccc(OC(F)(F)F)cc2)[C@@H]2C(=O)N(C)C(=O)[C@@H]21 | 5.12%
CC1Sc2ccc(C(=O)NCc3ccccc3Cl)cc2NC1=O (configuration not stated) | 1.56%
CCOC(=O)CSC1=N/C(=C/c2ccc(-n3cncn3)cc2)C(=O)N1C(C)=O | 64.5% (active)
CC(=O)N(C1=C(Cl)C(=O)c2ccccc2C1=O)c1ccc(C(=O)O)cc1 | 39.2% (active)
Cc1ccc(NC(=O)c2cc3ccccc3o2)cc1 | 4.2%
Cc1nc(C)c(-c2nnc(-c3cccc(S(=O)(=O)N(C)C)c3)o2)cc1C(=O)NN | 1.5%
Clc1ccccc1SCc1nc2ccccc2[nH]1 | 24.1%

Structure (SMILES) | inhibition
CN(C)C(=O)CCc1ccc2c3c([nH]c2c1)[C@]1(CCc2ccccc2)[C@@H](C(=O)N2CCCCC2)C[C@H](CC(=O)NCCC2=CCCCC2)C(=O)N1CC3 | 10.4%
CCCCNc1c(-c2cccc(Sc3ccc(OC)cc3)c2)nc2ccccn12 | 32.8%
O=C(CC(n1cncn1)C(Cl)(Cl)Cl)c1ccc([N+](=O)[O-])cc1 (configuration not stated) | 24.6%
CCn1c(O)c(N=NC(=O)c2cccc(S(=O)(=O)N3CCCCC3)c2)c2ccccc21 | 11%
COc1cccc(CNS(=O)(=O)c2ccc3c(c2)CC(C)N3C(=O)C2CCC2)c1 (configuration not stated) | 53.7% (active)
O=C(Nc1ccccn1)C1CCN(S(=O)(=O)c2ccc3c(c2)OCCO3)CC1 | -0.64%
COc1ccccc1C(=O)COC(=O)COc1ccc(C#N)cc1 | 5.7%
O=C(OCCN1C(=O)c2ccccc2C1=O)[C@@H]1CC(O)CN1S(=O)(=O)c1ccccc1[N+](=O)[O-] (some centres not stated) | 7.02%
CC(=O)N1c2ccc(S(=O)(=O)N3CCCC(C(=O)Nc4cccc(Cl)c4)C3)cc2CC1C (configuration not stated) | 2.16%
C[C@H](NC(=O)c1ccccc1Cl)C(=O)OCC(=O)N1CCN(c2ccccc2)CC1 | 3.17%
O=C(COC(=O)COc1cc(Cl)c(Cl)cc1Cl)NC1CC1 | 6.97%
Cc1ccc(F)cc1NC(=O)CSCc1c(C)noc1C | -1.27%
CCN(C[C@H]1N[C@@](CC)(C(=O)OC)[C@H]2C(=O)N(Cc3ccccc3)C(=O)[C@@H]12)S(=O)(=O)c1ccccc1 | 6.85%
COc1cc(OC)c(NC(=O)c2ccc(Br)o2)cc1Cl | 81.8% (active)
O=C(Nc1ccccc1)c1ccc2nsnc2c1 | 41.3% (active)
O=C(NCc1cccnc1)c1cc(S(=O)(=O)N2CCOCC2)c(Cl)cc1Cl | 2.88%
COc1ccc(-c2cc3ncccc3cn2)cc1 | 21.6%
CC(Oc1ccc2c(-c3ccccc3)cc(=O)oc2c1)C(=O)NC(Cc1c[nH]c2ccccc12)C(=O)O (configuration not stated) | 12.5%
O=C(Cn1cnc2c(OCc3ccccc3)ncnc21)NCc1nc2ccccc2[nH]1 | 14.3%
O=[N+]([O-])c1ccc(N=Cc2c(O)ccc3ccccc23)cc1 | 26.6%
Cc1ccc(CNC(=O)CCNS(=O)(=O)c2cccc3nonc23)cc1 | 9.03%
Oc1c(Cl)cc(Cl)c(Cl)c1Cc1c(O)c(Cl)cc(Cl)c1Cl | 60.5% (active)

Structure (SMILES) | inhibition
COCCNC(=S)N/N=C/c1c(C)[nH]c2ccccc12 | 9.28%
O=C(NCCc1ccco1)c1ccc(OCc2cn3ccccc3n2)cc1 | 8.69%
CN=C(Nc1cccc(S(=O)(=O)N2CCOCC2)c1)c1ccccc1 | 2.1%
CCCCN(C)CCCNC(=O)c1cc(-c2cccs2)nc2ccccc12 | 13.3%
Oc1ccc(N=Nc2nccs2)c(O)c1 | 58.9% (active)
COc1ccc(C(=O)O)cc1S(=O)(=O)NC1CCN(Cc2ccccc2)CC1 | 2.69%
CC(=O)Nc1ccc(NC(=S)NC(=O)c2ccc([N+](=O)[O-])c(C)c2)cc1 | 4.21%
COc1cc(Cl)c(C)cc1NC(=O)CSc1nnc(CN2CCCC2)o1 | 3.58%
COc1ccc(C(=O)C(C)OC(=O)c2cccc(S(=O)(=O)Nc3c(C)n(C)n(-c4ccccc4)c3=O)c2)cc1 (configuration not stated) | 41.2% (active)
CSc1nsc(NC(=O)Nc2ccccc2)n1 | 19.6%
O=C(Nc1cccc(S(=O)(=O)N2CCCC2)c1)c1cncc(Br)c1 | -1.91%
CSCCC(NC(=O)c1cc([N+](=O)[O-])cc([N+](=O)[O-])c1)c1nc2ccccc2[nH]1 (configuration not stated) | 82% (active)
CC1CCCCN1CCCNC(=O)Cn1ncc2c([nH]c3ccccc32)c1=O (configuration not stated) | 4.31%
O=C1OCCN1C(=O)[C@H]1[C@H](c2ccc(F)cc2)C(c2ccccc2)=NN1c1ccc(Br)cc1 | 7.86%
O=C(COC(=O)Cc1ccc([N+](=O)[O-])cc1)NC1CCCCCC1 | 2.43%
O=C(O)c1cccc(NC(=S)N/N=C/c2c[nH]c3ccccc23)c1 | 18.9%
CC(NC(=O)COC(=O)Cn1cc(C(F)(F)F)ccc1=O)c1ccccc1 (configuration not stated) | 3.44%
O=C(N/N=C/c1sc(N2CCCCC2)nc1-c1cccs1)c1cccnc1 | 111% (active)
COc1ccc(S(=O)(=O)N(C)C[C@H]2Oc3c(NC(=O)Nc4ccc5c(c4)OCO5)cccc3C(=O)N([C@H](C)CO)C[C@@H]2C)cc1 | 6.37%
Cc1[nH]n(C)c(=O)c1C(=O)c1c(-c2c(Cl)cccc2Cl)noc1C | 38.8%
COc1ccc(S(=O)(=O)Nc2ccccc2C(=O)N2CCCC2)cc1C | 15.3%
